# PubChem BioAssay AID602192 (The Scripps Research Institute Molecular Screening Center, 2012)
# Hit rate of the full screen: of about 2,400 compounds, about 750 (31%) were called active. Only a sample is shown. Values without a mark were called inactive.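 How the source made its calls: active means mean activation across replicates above the hit cutoff set in the earlier primary screen (cut at about 8% in these data); inactive means the rest.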
# Biological target: Melanocortin receptor 4 (Homo sapiens) (UniProt P32245)
# Test: MC4R beta-arrestin agonists, retest, confirmation, cell-based, luminescence, U2OS (AID 602192)
# Settings: U2OS MC4R beta-arrestin recruitment, at 8.9 µM, active compounds read high, scaled DMSO 0%, Melanotan II 100%
# Melanocortin receptor 4 (Homo sapiens), sequence (P32245 whole entry, looked up): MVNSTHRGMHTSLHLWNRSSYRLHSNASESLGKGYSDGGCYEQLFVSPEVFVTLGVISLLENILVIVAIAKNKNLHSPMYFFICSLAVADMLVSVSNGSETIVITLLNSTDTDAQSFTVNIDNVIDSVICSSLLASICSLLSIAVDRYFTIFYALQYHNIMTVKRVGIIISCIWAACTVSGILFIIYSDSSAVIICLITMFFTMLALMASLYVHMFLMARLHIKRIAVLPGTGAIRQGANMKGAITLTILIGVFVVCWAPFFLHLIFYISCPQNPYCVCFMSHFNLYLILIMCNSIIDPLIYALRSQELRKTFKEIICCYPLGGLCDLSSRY
row,SMILES,activation
1,Cc1ccc(-c2csc(NC(=O)Cn3[nH]c(=O)c4ccccc4c3=O)n2)cc1,2.98%
2,CCOC(=O)c1nn(-c2ccccc2F)c2nc(Nc3ccccc3)cc(=O)n12,2.15%
3,Cc1nn2cc(-c3ccc(Cl)cc3)cnc2c1Br,-1.24%
4,COc1ccc2nc(NC(=O)c3ccc(Br)s3)sc2c1,5.97%
5,CCN(CC)c1ccc(C(=O)N/N=C/c2ccc(N3CCOCC3)cc2)cc1,3.23%
6,CCCCN1CC(C)(C)[C@H](CC(=O)Nc2ccc(Br)cc2)C1=O,1.84%
7,CCN1CCC2(CC1)N=C(c1ccc(F)cc1)C(=S)N2C(=O)c1ccc(C)cc1,6.69%
8,Cc1ccc(Nc2nnc(SCc3ccccc3)s2)cc1,9.35% (active)
9,O=C1N/C(=C/c2cccn2-c2ccccc2)C(=O)N1c1cccc(Cl)c1,13.2% (active)
10,CC(=O)Nc1cc(-c2ccccc2N(C)C)cn2c(-c3ccc(F)c(Cl)c3)cnc12,26% (active)
11,CSc1nc2sc3c(c2c(=O)[nH]1)CCc1ccccc1-3,9.67% (active)
12,Cc1ccc(-c2csc(SCC(=O)Nc3cc(C)on3)n2)cc1,3.04%
13,Cc1ccc(-n2nc(C)c(/C=N/NC(=O)c3cccs3)c2Cl)cc1,12% (active)
14,COc1cccc2sc(N(CCCN(C)C)C(=O)C(c3ccccc3)c3ccccc3)nc12,19.5% (active)
15,CCc1ccc(Nc2ncc3c(n2)CC(c2ccco2)CC3=O)cc1 (centres undefined),0.77%
16,CCCCCCCCCCOC(=O)Cn1c(COc2ccc(C)cc2)[n+](C)c2ccccc21,29.9% (active)
17,COc1ccc(C(=O)c2oc3ccc(Br)cc3c2NC(C)=O)cc1,1.93%
18,COC(=O)c1c(C)[nH]c(C(=O)/C=C/c2ccc(Cl)cc2)c1C,2.58%
19,COc1ccc(S(=O)(=O)N/N=C\c2ccc(OC)c(COc3ccc(C)cc3[N+](=O)[O-])c2)cc1,1.84%
20,CCN1C[C@@H]2[C@@H]3C(=O)N(Cc4ccccc4)C(=O)[C@@H]3[C@](Cc3ccccc3)(C(=O)OC)N2C1=NC1CCCCC1,17% (active)
21,CCCCCCCCCCOC(=O)Cn1c(COc2cccc(OC)c2)[n+](C)c2ccccc21,21.6% (active)
22,O=C(N/N=C/c1ccc(OC(=O)c2ccccc2Cl)cc1)c1ccc(O)cc1,10.9% (active)

row,SMILES,activation
1,N#CCC(=O)N/N=C/c1cn(Cc2ccc3ccccc3c2)c2ccccc12,2.4%
2,COc1cc(/C=C2\Oc3ccc(C#Cc4ccc(O)cc4)cc3C2=O)cc(OC)c1,17.7% (active)
3,S=C(NCCCc1cnc[nH]1)NCCCN(Cc1ccc(Cl)c(Cl)c1)c1ccc(Br)cn1,12.9% (active)
4,O=C(/C=C/c1c(Cl)cccc1Cl)NCc1ccccc1,-0.28%
5,O=C(NC(c1ccc(-c2ccccc2)cc1)c1cnccn1)C1CCN(CCOc2ccc(Cl)cc2Cl)CC1 (centres undefined),7.32%
6,CCn1c(SCC(=O)Nc2cccc(F)c2)nnc1-c1cc2cc(Br)ccc2o1,2.27%
7,CC(=O)c1sc(NC(=O)CCCOc2ccccc2C)nc1C,5.8%
8,N#CC(=C1SC=CS1)c1nc(-c2ccccc2)cs1,-2.79%
9,COc1cccc(NC(=S)NC(=O)c2c(Cl)c(C)nn2C)c1,0.75%
10,CSc1ccc(S(=O)(=O)NCc2ccc(Cl)cc2)cc1,1.19%
11,Cc1ccc(Sc2ccc(NC(=O)c3ccc(F)cc3)cc2C#N)cc1,2.18%
12,O=C(CCCn1c(SCC(=O)c2ccc(F)cc2)nc2ccccc2c1=O)NCc1ccco1,4.27%
13,COc1ccc(C(=O)n2nc(-c3ccc(C)cc3)nc2N)cc1OC,0.77%
14,COc1ccc(Cl)cc1-n1c(C)cc(C(=O)OCC(=O)N2CC(=O)Nc3ccccc32)c1C,10.5% (active)
15,Clc1ccc(Nc2ncnc3c2nnn3Cc2ccccc2)cc1,-0.43%
16,O=C(Nc1ccc2oc(-c3ccc4ccccc4c3)nc2c1)c1cccs1,3.96%
17,COc1cccc(-c2cnc3c(NC(C)=O)cc(-c4cc(F)ccc4OC)cn23)c1,27.2% (active)
18,CCC(=O)c1cc2c(cc1NC(=O)c1cccs1)OCCO2,6.01%
19,O=C(CCCN1C(=O)/C(=C/c2cccs2)SC1=S)Nc1ccc(O)cc1,11.8% (active)
20,O=C(CCCN1C(=O)/C(=C\c2ccco2)SC1=S)Nc1cccc2ccccc12,-0.83%
21,CN(C)CCCN(C(=O)c1ccc(S(=O)(=O)N2CCCCCC2)cc1)c1nc2ccc(Br)cc2s1,15.3% (active)
22,O=C(NC(=S)Nc1cccc2c(O)cccc12)c1cccc(Br)c1,14.4% (active)
